# Screening results deposited in PubChem by National Center for Advancing Translational Sciences (NCATS).
# Nrf2 block: inhibitors of Nrf2 signaling; A549 ARE-Fluc reporter, luciferase luminescence, 18-24 h; Potency, µM (doses to about 46 µM), without a hit: at the top dose activity change, negative = inhibition, most hits filed as inhibitors; 2.1% of 360,000 active; also: potency is read from the fitted curve at half-maximal effect; % is scaled to controls: 0 for no effect and ±100 for the full control effect; nearly all actives have a fitted effect of over 60% in size
#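 Concentration-response testing used A549 ARE_Fluc cells at 5000 cells/well. Following an 18-24 h compound incubation, viability was read by fluorescence (Ex 405/Em 525) and luciferase output by luminescence.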
# 12-LOX inh: ALOX12 (human) lipoxygenase inhibition | 1.1% of 580,000 active | Potency, µM (top dose mostly 108 µM), for inactives: top-dose activity change, negative = inhibition, hits mostly inhibitors | P18054 | purified 12hLO, xylenol orange hydroperoxide absorbance | AID 1671190; also: potency is read from the fitted curve at half-maximal effect; % is scaled to controls: 0 for no effect and ±100 for the full control effect
#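 Hydroperoxide product was detected by ferrous iron/xylenol orange as the 573 to 405 nm absorbance ratio. Arachidonic acid at 40 uM (final) was turned over for 30 min at room temperature by 150 nM human 12hLO, pH 7.0 Hepes buffer, after 15 min compound preincubation.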
# LDHA block: LDHA (human) enzyme inhibition; purified LDHA, NADH/diaphorase-resazurin fluorescence; hits give low values; activity change, % (values are at about 110 or 230 µM); 0.15% of 480,000 active; AID 1347041; in the data active = activity change below about -30%; inconclusive = mostly about -25% to -30%;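 also: plate controls were DMSO wells for no effect and wells without enzyme for full effect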
#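 Enzyme activity of human lactate dehydrogenase 5 (2 nM; 0.06 mM NADH, 0.2 mM pyruvate, 5 min, RT) is measured via a resazurin/diaphorase fluorescence readout of residual NADH.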
# Nrf2 ARE act: activators of Nrf2 (ARE) signaling; AREc32 ARE-luciferase reporter (MCF7-derived line), luminescence, 24 h; Potency, µM (doses to about 46.1 µM), without a hit: at the highest dose activation, most hits filed as activators; 0.31% of 410,000 active; AID 624171; also: potency is read from the fitted curve at half-maximal effect; % of control where 0% means no effect; nearly all actives have a fitted effect of over 65% in size
#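 ARE-driven firefly luciferase activity in AREc32 cells measured after a 24 hr compound exposure at 37 deg C, using Steady-Glo reagent and a 30 min room-temperature hold.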
# ERG Ets-DNA blk: ERG Ets/DNA interaction inhibition | 0.028% of 370,000 active | fluorescence polarization, His-ERG Ets domain / labelled DNA | Potency, µM (top dose mostly 76.9 µM), for inactives: at the highest dose FP activity, negative = inhibition, most hits filed as inhibitors; active = well fitted inhibition curve with a large enough effect in the polarisation, with a control signal flat; inconclusive = small, poorly fitted or top-dose-only effect, or effect the other way, or a change in a side signal; inactive = no such curve, though single readings can be large or run the other way; the % refers to the polarisation;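 also: polarization taken with two DNA probes labelled with fluorescein and Texas red; potency is read from the fitted curve at half-maximal effect; % of control where 0% means no effect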
# Target sequence (P11308 whole entry, looked up, the tested form may be a part): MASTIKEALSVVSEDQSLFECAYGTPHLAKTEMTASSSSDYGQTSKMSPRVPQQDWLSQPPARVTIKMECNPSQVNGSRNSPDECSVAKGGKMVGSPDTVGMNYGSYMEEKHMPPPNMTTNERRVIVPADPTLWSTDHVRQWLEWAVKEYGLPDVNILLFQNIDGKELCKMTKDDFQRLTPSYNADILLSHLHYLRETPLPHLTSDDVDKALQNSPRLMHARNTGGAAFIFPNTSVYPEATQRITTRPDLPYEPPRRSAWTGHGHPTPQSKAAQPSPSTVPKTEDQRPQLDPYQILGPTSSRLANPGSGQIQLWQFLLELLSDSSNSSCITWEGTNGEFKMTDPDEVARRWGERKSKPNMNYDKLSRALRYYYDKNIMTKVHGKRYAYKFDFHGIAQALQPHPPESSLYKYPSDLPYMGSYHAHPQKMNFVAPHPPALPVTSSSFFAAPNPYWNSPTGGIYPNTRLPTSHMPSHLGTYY
#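 His-tagged ERG Ets domain (1 uM in the protein solution; 300mM KCl, 50mM Tris-HCl, 1mM EDTA, 1mM DTT, pH 7.5) received compound, then a probe mix of 5 nM fluorescein-DNA and 100nM Texas-615-DNA. Fluorescence polarization was read for both dyes.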
# A549 tox: A549 cytotoxicity, counter-screen for Nrf2 inhibitors | A549 ARE-Fluc cells, CellTiter-Fluor viability, 18-24 h | Potency, µM (series often up to 46 µM), inactives show at the highest dose activity change, negative = cytotoxicity, hits mostly inhibitors | 0.16% of 390,000 active | AID 504648; also: potency is read from the fitted curve at half-maximal effect; % is scaled to controls: 0 for no effect and ±100 for the full control effect
#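 Cytotoxicity counterscreen: CellTiter-Fluor fluorescence was measured in A549 ARE_Fluc cells after 18-24 h of compound exposure in a concentration series. The subsequent BugLite luminescent read reports ARE-luciferase activity.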
# The depositor's hits bear a star; ? = inconclusive; nt = no result shown; [ ] = dose if it differs, or a comment. Only some compounds are listed: those with a hit (about 2.7% of all), similar ones and a draw of the others. Unless noted, calls follow the shape of the dose curve; as a rule, active = well fitted curve in the direction sought with a large enough effect; inconclusive = small, poorly fitted or top-dose-only effect, or another doubt; inactive = no such curve, though single readings can be large; an effect the other way counts as inactive or inconclusive.
SMILES,Nrf2 block,12-LOX inh,LDHA block,Nrf2 ARE act,ERG Ets-DNA blk,A549 tox
O=S(=O)(Nc1ccc(Cc2ccncc2)cc1)c1ccc(Cl)s1,18.4µM*,-12.5%,-2.3,0.0%,2.3%,-0.4%
CSc1ccccc1NC(=O)CN(C)CC(=O)Nc1ccccc1F,-3.3%,7.0%,-31.1*,-0.5%,-6.3%,4.7%
CCN(CC)c1ccc(C=C2SC(=S)NC2=O)cc1,-2.1%,-1.1%,-2.2,3.1%,nt,?
O=C(O)[C@@H](c1ccccc1)N1Cc2ccccc2C1=O,8.9%,39.8µM*,-8.2,3.5%,-3.0%,9.9%
COC1CN(c2cccc(F)c2)C12CCN(C(=O)NC1CCCCC1)CC2 (stereo not given),nt,3.5%,nt,nt,nt,nt
O=c1oc2ccccc2nc1/C=C(\O)c1ccc(Br)cc1,?,nt,2.9,?,14.3%,-15.1%
CCn1c(NC(=S)Nc2ccccc2)nc2ccccc21,2.4%,?,-9.8,8.5%,-7.3%,-9.1%
Cc1cc(NC(=O)CCCSc2nc(-c3ccco3)cc(C(F)(F)F)n2)n(-c2ccccc2)n1,25.9µM*,102.5%,2.0,3.1%,1.7%,-17.0%
CC12CCC(C[N+](C)(C)C1)C2(C)C (stereo not given),8.4%,?,11.0,-0.5%,0.0%,-0.4%
COc1ccc(CNC(=O)CC(C)CC(=O)O)cc1 (stereo not given),nt,2.3%,3.1,nt,nt,nt
CN(C)C(CNC(=O)/C=C/c1cccc(Cl)c1)c1ccccc1 (stereo not given),5.9%,36.8%,1.0,0.7%,39.8µM*,4.1%
COc1ccc(/C=C/C(=O)Oc2ccc(Br)cc2)cc1,nt,-31.7%,-14.6,nt,nt,nt
CN(C)c1ccc(-c2csc(C(O)(c3ccccc3)C(F)(F)F)n2)cc1 (stereo not given),nt,17.8µM*,13.4,0.2%,nt,nt
CCCc1sc(C(=O)Nc2ccccc2O)cc1CC,nt,12.6µM*,4.3,nt,nt,nt
O=C(OCC12CC3CC(CC(C3)C1)C2)c1cc([N+](=O)[O-])cc([N+](=O)[O-])c1,nt,9.0%,-0.1,nt,nt,nt
C=CCNc1nc(-c2c(N)n(CC(C)C)c(=O)n(C)c2=O)cs1,nt,4.8%,-17.3,nt,nt,nt
O=C(O)c1ccc(NC(=O)c2cccc(N3C(=O)C4C5CCC(C5)C4C3=O)c2)cc1 (stereo not given),-5.5%,-7.5%,-8.2,-1.0%,-0.4%,-15.3%
Cn1c(=O)n(C)c2cc([N+](=O)[O-])c(N3CCN(C(=O)c4ccc(Cl)cc4)CC3)cc21,?,0.4%,3.0,2.3%,nt,2.2%
Nc1nc(N)c2cc(CNc3ccc(Cl)c(Cl)c3)ccc2n1,nt,5.62µM*,0.8,-5.8%,nt,nt
O=C(O)c1ccccc1NC(c1ccccc1)c1ccc2cccnc2c1O (stereo not given),?,17.8µM*,-4.1,13.6%,4.7%,-17.9%
COc1cccc(C(=O)OC(C)CN2CCCC2)c1 (stereo not given),11.2%,0.0%,-0.4,-0.7%,1.9%,-6.7%
CCc1n[nH]c(=S)n1/N=C/c1ccc(N(C)c2ccccc2)cc1,3.3%,?,1.9,4.6%,5.01µM*,1.7%
CCc1ccc(/C=C/C(=O)NCc2ccco2)o1,nt,-15.1%,-3.6,nt,nt,nt
Cc1ccccc1CN1CCC(CNC(=O)Nc2cn(CC(C)C)c(=O)c3ccccc23)CC1,nt,?,-24.4,nt,nt,nt
Cn1c(N)c(N=Cc2ccccc2)c(=O)n(C)c1=O,-1.1%,-15.0%,22.2,2.4%,-3.5%,-2.1%
SMILES,Nrf2 block,12-LOX inh,LDHA block,Nrf2 ARE act,ERG Ets-DNA blk,A549 tox
C[C@@H]1CN(C(=O)c2cc(N3CCOCC3)cc3c2OCCN3C)C[C@H](C)O1,nt,7.4%[176 µM],nt,nt,nt,nt
Cc1ccc(OCC(=O)NNC(=S)NC(=O)COc2ccccc2)cc1,nt,11.2µM*,-10.7,nt,nt,nt
COc1cccc(C(O)c2nc(C(=O)Nc3ccc4c(c3)CC(=O)N4)c(C)o2)c1 (stereo not given),nt,47.0%[176 µM],nt,nt,nt,nt
C=CCn1c(SCc2csc(C)n2)nc2sc3c(c2c1=O)CCCC3,25.9µM*,-3.3%,0.2,-0.1%,1.4%,-13.7%
CCSc1nn(CC(=O)Nc2cccc(CC)c2)c(N)c1S(=O)(=O)c1ccccc1,?,?,-1.9,-1.0%,-8.7%,-16.3%
C/C(=N\Nc1cccc([N+](=O)[O-])c1)c1ccccc1O,?,?,-10.0,18.2%,7.2%,-7.4%
COc1ccc(-c2nc(S(=O)(=O)c3ccccc3)c(N3CCCC3)o2)cc1,nt,4.47µM*,-4.3,-1.2%,nt,nt
CCCN(CCC)C(=O)CC(c1ccccc1)c1cc(Br)ccc1O (stereo not given),16.4µM*,-18.3%,10.1,0.0%,-5.9%,?
COc1ccc(C2Nc3ccccc3C(=O)N2Cc2ccccc2)cc1COc1ccccc1OC (stereo not given),-26.9%,nt,0.8,nt,nt,1.5%
COc1ccc(OCC(=O)Nc2cc(-c3nn(C)c(=O)c4ccccc34)ccc2OC)cc1,23.1µM*,-7.0%,0.5,0.6%,-1.1%,-13.9%
C=CCn1c(SC(C)C(N)=O)nc2sc(CC)cc2c1=O (stereo not given),4.0%,0.1%,-11.2,0.3%,-5.0%,-2.3%
CC(C(=O)NC1CCCC1)N1CCC(c2nc3ccccc3o2)CC1 (stereo not given),nt,32.1%,3.0,nt,nt,nt
Clc1ccccc1Nc1nc(NCc2ccccc2)nc2ccsc12,nt,?,-6.4,4.6%,nt,nt
O=C(c1ccc(S(=O)(=O)N2CCC(c3nc4ccccc4[nH]3)CC2)cc1)N1CCOCC1,-5.2%,5.62µM*,4.4,-0.1%,-5.1%,-1.9%
CN(C)S(=O)(=O)c1ccc(-c2nc(C#N)c(NCc3ccc(F)cc3)o2)cc1,nt,?,-6.2,nt,nt,nt
CN(C)c1ncc2c(n1)C(C)(C(=O)Nc1ccncc1)CCC2 (stereo not given),nt,9.8%[176 µM],nt,nt,nt,nt
COc1ccc(-n2nnnc2-c2cnc(N3CCCC3)nc2C(F)(F)F)cc1,18.4µM*,6.7%,-2.4,3.9%,8.0%,-23.5%
CC(C)C(CNC(=O)CCc1ncc(-c2ccc(F)cc2)o1)N(C)C (stereo not given),nt,19.6%,-13.5,nt,nt,nt
C=CCn1c(SCC(=O)Nc2sccc2C(N)=O)nc2ccc(Cl)cc2c1=O,?,0.0%,-2.0,10.4%,-1.8%,?
Cc1ccc(C(=O)O)cc1N1CC(O)=C(c2nc3ccccc3n2C)C1=N,nt,?,4.8,nt,nt,nt
O=c1cc(/C=C/c2cccs2)[nH]c2ccccc12,13µM*,-35.6%,-0.5,0.1%,-0.5%,-14.1%
Cc1sc2c3ccsc3ccc2[n+]1C,1.6%,15.8µM*,-13.7,0.9%,-1.2%,-3.2%
COc1ccc(C2CC(=O)Nc3nc(N)sc32)cc1OC (stereo not given),nt,?,101.5,nt,nt,nt
CCOc1ccc(NCc2cc3cc(OC)ccc3[nH]c2=O)cc1,25.9µM*,-16.2%,5.0,-0.5%,-9.5%,-12.0%
Nc1ccc(C#Cc2ccc3c(=O)c4ccccc4oc3c2)cc1,10.3µM*,1.8%,-2.4,2.6%,-2.8%,-8.4%
